15-hLO inh = qHTS Assay for Inhibitors of 15-hLO (15-human lipoxygenase) | Polyunsaturated fatty acid lipoxygenase ALOX15 (Homo sapiens), P16050 | purified 15hLO-1, xylenol orange hydroperoxide absorbance | 1.4% of 74,000 active | Potency, µM (series often up to 57.1 µM), inactives show at the highest dose activity change, negative = inhibition, usual class: inhibitors; also: potency is read from the fitted curve at half-maximal effect; % is scaled to controls: 0 for no effect and ±100 for the full control effect; nearly all actives have a fitted effect of over 55% in size
Target sequence (P16050 whole entry, looked up): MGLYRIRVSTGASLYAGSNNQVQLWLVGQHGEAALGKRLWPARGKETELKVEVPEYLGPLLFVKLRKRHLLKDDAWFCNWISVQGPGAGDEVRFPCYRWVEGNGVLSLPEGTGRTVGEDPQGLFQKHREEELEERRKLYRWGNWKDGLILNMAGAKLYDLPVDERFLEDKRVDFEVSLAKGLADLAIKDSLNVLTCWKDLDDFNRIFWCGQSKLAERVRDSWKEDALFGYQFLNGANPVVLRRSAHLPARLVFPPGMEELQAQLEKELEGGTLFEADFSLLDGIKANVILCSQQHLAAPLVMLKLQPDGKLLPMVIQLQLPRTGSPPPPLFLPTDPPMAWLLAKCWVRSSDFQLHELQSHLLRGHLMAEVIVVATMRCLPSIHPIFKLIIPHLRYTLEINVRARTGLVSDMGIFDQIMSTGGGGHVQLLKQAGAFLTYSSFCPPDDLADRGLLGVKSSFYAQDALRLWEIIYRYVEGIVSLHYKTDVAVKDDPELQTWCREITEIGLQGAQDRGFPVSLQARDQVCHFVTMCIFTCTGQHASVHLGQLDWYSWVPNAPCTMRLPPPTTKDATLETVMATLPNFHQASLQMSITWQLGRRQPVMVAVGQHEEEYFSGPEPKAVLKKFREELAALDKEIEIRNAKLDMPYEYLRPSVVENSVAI
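Purified human 15hLO-1 (40 nM final) in 25 mM Hepes pH 7.5, 0.01% Triton X-100 was preincubated with compound 15 min at room temperature, then reacted 6 min with 50 uM arachidonic acid; hydroperoxide detected by Fe-XO, 573/405 nm absorbance ratio.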
YjeE inh = qHTS Assay for Inhibitors of YjeE; Potency, µM; AID 605, 2007; tRNA threonylcarbamoyladenosine biosynthesis protein TsaE (Escherichia coli (strain …; purified YjeE enzyme, qHTS inhibition assay; 0.05% of 71,000 active
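Purified YjeE (10 uM) with BODIPY Texas Red-labeled ADP probe (2 uM); compounds pin-transferred, 15 min at room temperature. Binding inhibition read as decreased fluorescence polarization; ADP titration as control.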
DNA Pol III inh = qHTS Assay for Inhibitors of DNA Polymerase III Holoenzyme System | AID 603, 2007 | Potency, µM (highest dose often 57.1 µM), for inactives: at the top dose activity change, negative = inhibition | reconstituted DNA polymerase III holoenzyme replication, biochemical | 0.25% of 71,000 active; also: potency is read from the fitted curve at half-maximal effect; % is scaled to controls: 0 for no effect and ±100 for the full control effect
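Reconstituted *E. coli* holoenzyme (0.35 nM Pol III, 1 nM beta, 154 nM SSB, 2 nM primase) was preincubated with compound for 15 min at RT. Synthesis on 1.4 nM ssM13Gori ran 35 min, then was stopped with PicoGreen/EDTA and read as dsDNA fluorescence.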
BRCT PPI green = qHTS Assay for Inhibitors of BRCT-Phosphoprotein Interaction (Green Fluorophore) | AID 875, 2007 | BRCA1 BRCT-phosphopeptide binding, green fluorescence polarization | Breast cancer type 1 susceptibility protein (Homo sapiens), P38398 | 0.05% of 75,000 active | Potency, µM (highest dose often 76.9 µM), for inactives: at the highest dose activity change, negative = inhibition, hits mostly inhibitors;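 also: potency is read from the fitted curve at half-maximal effect; plate controls were peptide without protein for full effect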
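Compounds were incubated for 12 min at room temperature with a complex of 100 nM fluorescein-tagged pBACH1 decapeptide and 250 nM His-tagged BRCT protein. Buffer was phosphate pH 7.3 with EDTA, DTT and Tween 20. Disruption of binding lowers the polarization signal.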
BRCT PPI red = qHTS Assay for Inhibitors of BRCT-Phosphoprotein Interaction (Red Fluorophore). BRCT-phosphopeptide binding, red fluorescence polarization. Potency, µM (top dose mostly 76.9 µM), for inactives: at the top dose activity change, negative = inhibition, hits mostly inhibitors. 0.03% of 75,000 active; also: % is scaled to controls: 0 for no effect and ±100 for the full control effect
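Fluorescence polarization: 100 nM His-tagged BRCA1 BRCT with 100 nM TAMRA-labelled phospho-BACH1 decapeptide, phosphate buffer pH 7.3 with 150 mM NaCl, DTT, 0.01% Tween 20; 12 min RT. Binding inhibition seen as FP decrease.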
Tau fil binding = qHTS Assay for Tau Filament Binding; Microtubule-associated protein tau (Homo sapiens), P10636; recombinant tau filaments, thioflavin S fluorescence, 15 h; filaments grown with octadecylsulfate alongside compound; Potency, µM (doses to about 57.1 µM), for inactives: at the highest dose activity change, negative = inhibition; 2% of 71,000 active; AID 596, 2007;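 also: potency is read from the fitted curve at half-maximal effect; % is scaled to controls: 0 for no effect and ±100 for the full control effect; actives lower thioflavin S fluorescence by blocking filaments or displacing dye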
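Recombinant tau protein (human, 1 uM final) plus 30 uM ODS in HEPES pH 7.4 with NaCl, DTT and thioflavine S. Compound present from the start; fluorescence at 510 nm after 15 h, 37 C.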
* hit, by the source's call; i = inactive; ? = inconclusive; . = no result shown; [ ] = dose if it differs, or a comment. Sampled rows, rich in hits. Any-hit rate of the full collection: about 3.1%. Calls follow the shape of the dose curve; as a rule, active = well fitted curve in the direction sought with a large enough effect; inconclusive = small, poorly fitted or top-dose-only effect, or another doubt; inactive = no such curve, though single readings can be large; an effect the other way counts as inactive or inconclusive.

SMILES | 15-hLO inh | YjeE inh | DNA Pol III inh | BRCT PPI green | BRCT PPI red | Tau fil binding
CC(=O)N1CCC[C@@]2(CCN(Cc3nccs3)C2)C1 | 7% | i | -1% | -3% | -1% | -1%
O=C(Nc1cccc2cccc(NC(=O)c3ccco3)c12)c1ccco1 | -14% | i | -4% | -2% | 1% | 13µM*
O=C(c1ccncc1)N1CCC[C@@]2(CCN(c3ccncc3)C2)C1 | 10% | i | -5% | -3% | 0% | -1%
Nc1cc(-c2ccncc2)c[nH]c1=O | 13µM* | i | -6%[25.6 µM] | -1%[3.08 µM] | -8% | 3%[25.6 µM]
N#Cc1c(-c2ccccc2)cc(-c2ccco2)c(C#N)c1N | 7.9µM* | i | -6% | 9% | -5% | 43%
COc1ccc(N=c2oc3c(OC)cccc3cc2C(=O)NCc2ccco2)c(OC)c1 | -9% | i | -2% | 0% | 1% | 1.3µM*
Ic1ccc2c(c1)N(c1ccccc1)c1cc(Nc3ccc4nc5ccc(I)cc5[n+](-c5ccccc5)c4c3)ccc1N2 | -24%[11.4 µM] | ? | -8%[11.4 µM] | 0%[15.4 µM] | 1%[15.4 µM] | 4µM*
CCSC1=NC(=O)/C(=C2/C=Cc3ccccc3N2CC)S1 | -15% | i | -4% | 0% | 0% | 4µM*
CC1CCN(Cc2c(C#N)c3ccccc3n2C)CC1 | 25µM* | i | -4% | -1% | -1% | -2%
O=S(=O)(O)c1ccccc1 | -17% | i | -5% | 1% | 2% | 9%
COc1cc(C(=O)Nc2nc(-c3cccs3)cs2)cc(OC)c1OC | 16µM* | i | -8% | -2% | -2% | 32%
CCN1C(=O)c2cccc3c(S(=O)(=O)Nc4ccccc4OC)ccc1c23 | -19% | i | -3% | 5% | 0% | 20µM*
Cc1csc(B(O)O)c1 | 2% | . | . | -2% | 1% | .
CCN1CCCC1CNC(=O)c1ccc(-n2c(=O)c(=O)[nH]c3ccccc32)cc1 (stereo not drawn) | -1% | . | . | -2% | -2% | .
CCCNC(=O)OC[C@@H]1O[C@H](CCO/N=C\[C@@H](C)[C@H](OCc2ccccc2)C(C)C)C=C[C@@H]1Oc1ccc(OC)cc1 | 4%[11.4 µM] | . | . | -1%[15.4 µM] | 0%[15.4 µM] | .
COc1cc(OC)c(C(=O)CCCCN2CCC3(CC2)NC(=O)NC3=O)cc1NS(=O)(=O)c1ccc(C(F)(F)F)cc1 | ? | i | -1% | 1% | 2% | ?
Nc1ccc(Cl)cc1[N+](=O)[O-] | 4% | i | -5% | -1% | 0% | -23%
CC(=O)OC1CC2C(C)(C)C(O)C=C[C@@]2(C)C2CC[C@@]3(C)C(c4ccoc4)OC(=O)C4OC43[C@]12C (stereo partly drawn) | -7% | . | . | 1% | 1% | .
CSCC[C@H](C=O)NC(=O)[C@H](CC(C)C)NC(=O)[C@H](CC(C)C)NC(C)=O | 3%[25.6 µM] | i | -7% | 1% | 1% | -11%
CC(C)Nc1nc(C#N)nc(NC(C)C)n1 | -5% | i | -4% | 2% | 0% | 13µM*
CCOC(=O)C1CCCN(Cc2cc(OC)c(O)c(OC)c2)C1 (stereo not drawn) | 1% | . | . | 0% | -1% | .
O=S(=O)(O)c1cc(N=Nc2cccc3ccccc23)c(O)c2ncccc12 | 11%[11.4 µM] | i | -13%[11.4 µM] | -1%[15.4 µM] | -1%[15.4 µM] | ?
CCOC(=O)N1CCN(c2nc3ccccc3nc2C(C#N)C(=O)NCCc2ccccc2)CC1 (stereo not drawn) | -11% | i | 3% | -1% | 0% | 4µM*
COc1ccc(-c2cc(=O)c3c(O)cc(O[C@H]4OC(COC5OC(C)C(O)C(O)[C@H]5O)C(O)C(O)C4O)cc3o2)cc1O (stereo partly drawn) | -19% | . | . | 0%[3.08 µM] | 5% | .
CCOC(=O)Cc1nnc2c(Nc3ccc(Cl)cc3)nc3nonc3n12 | -11% | i | -3% | -2% | -1% | 16µM*
SMILES | 15-hLO inh | YjeE inh | DNA Pol III inh | BRCT PPI green | BRCT PPI red | Tau fil binding
O=C(CCCSc1nc(-c2ccco2)cc(C(F)(F)F)n1)Nc1ccc2c(c1)OCO2 | -14% | i | -6% | -2% | 0% | 25µM*
CCOC(=O)N/N=C1/C[C@@H](O)[C@@H](O)[C@@H]2[C@@H]3C(=O)N([C@@H](C)c4ccccc4)C(=O)[C@H]3CC[C@@H]12 | 0%[11.4 µM] | . | . | -3%[15.4 µM] | 1%[15.4 µM] | .
Cc1ccc2c(c1)-c1c(ssc1=S)C(C)(C)N2C(=O)CSc1nncn1C | 16µM* | i | 0% | 0% | 0% | 7.9µM*
OCc1ccccc1 | -5% | i | 0% | 0% | -1% | 16%
COC(=O)C1=C2N(Cc3ccccc3)C(C)=C(C(=O)OC)C(c3ccccc3)N2C(=O)[C@](O)(C(=O)OC)C1 (stereo partly drawn) | 6%[11.4 µM] | . | . | -1%[15.4 µM] | 0%[15.4 µM] | .
CN1CCN(c2ncc3nc(CCc4ccccc4)c(=O)n(C)c3n2)CC1 | 2% | i | 12% | -1% | -1% | 42%
COc1ccccc1CNC(=O)Nc1cccs1 | 13µM* | . | . | 1% | 0% | .
O=C(Nc1nc(-c2ccc(Cl)s2)cs1)c1ccncc1 | -1% | i | 0% | -3% | 0% | 25µM*
COc1ccc(CNc2ncnc3ccc(-c4ccc(N(C)C)cc4)cc23)c(OC)c1 | ? | i | -5% | -1% | -1% | 2.5µM*
N#Cc1ccsc1NC(=O)CSc1ncnc2ccccc12 | -3% | i | 0% | 0% | 1% | 20µM*
CCOC(=O)C(C(=O)OCC)c1cc(Br)c2noc3c2c1C(=O)c1ccccc1-3 | -19% | i | -8% | 12% | -6% | 2µM*
O=C(Nc1nc(-c2ccncc2)cs1)c1ccco1 | -12% | i | -6% | -2% | -5% | 13µM*
CCCCOc1cccc(C(=O)Nc2ccc(N3CCN(CC)CC3)cc2)c1 | -8% | i | -6% | -4% | -2% | 20µM*
CCSc1nnc(-c2ccc(Cl)cc2Cl)o1 | 3.2µM* | i | -11%[11.4 µM] | 0% | 0% | 2%[11.4 µM]
O=c1c2c3nc4ccccc4nc3n(/N=C/c3ccco3)c2ncn1CCC1=CCCCC1 | -20% | i | 1% | 0% | 0% | 7.9µM*
O=C(O)c1ccc(NS(=O)(=O)c2cccc3ccccc23)cc1 | 5% | . | . | -1% | 2% | .
CCC1=C2CC[C@H]3C(=O)N(C)C(=O)[C@H]3[C@H]2[C@@]2(Cc3ccccc3)C(=NCCc3c[nH]c4ccccc34)OC(=O)N2C1=O | . | . | . | -1% | -2% | .
Oc1ccccc1NCC(O)Cn1ccc2ccccc21 (stereo not drawn) | 6.3µM* | i | -3% | 4% | 1% | 13µM*
O=c1cc(-c2ccc(O)c(O)c2)oc2ccccc12 | 1.6µM* | . | . | -2%[3.08 µM] | 2% | .

High-throughput results: PubChem, National Center for Advancing Translational Sciences (NCATS)
